# According to the supplement of paper PMC11006884:
# Targets with a hit are over-represented here; the source holds about 6,500 in all. About 2% of all pairs of compound and target were hits. A number with no mark means an inactive call.
# Compound: COC(=O)C#Cc1ccccc1 [methyl 3-phenylpropiolate]
# Assay: log2 ratio of iodoacetamide-alkyne labeling of the cysteine site, DMSO over compound (competition); higher = stronger covalent engagement of the cysteine by the compound, active = 1 or more
# Conditions: 500 µM; treatment time 1 h; system: HEK293T cell lysate
# How it was run: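 HEK293T lysate (2 mg/mL) was treated with DMSO or electrophile (500 µM, 1 h, ambient temperature), then iodoacetamide alkyne (1 h), clicked to sCIP-TMT reagents, pooled, trypsin-digested overnight at 37 °C, streptavidin-enriched and acid-eluted. Peptides were run on Orbitrap Eclipse LC-MS/MS with FAIMS and quantified in FragPipe. The log2 competition ratio per cysteine is mean control-channel over mean compound-channel reporter intensity. Duplicate channels and three replicates were used, and cysteines quantified in only one replicate were excluded.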
# Sequence of UniProt O15067 (O15067 whole entry, looked up): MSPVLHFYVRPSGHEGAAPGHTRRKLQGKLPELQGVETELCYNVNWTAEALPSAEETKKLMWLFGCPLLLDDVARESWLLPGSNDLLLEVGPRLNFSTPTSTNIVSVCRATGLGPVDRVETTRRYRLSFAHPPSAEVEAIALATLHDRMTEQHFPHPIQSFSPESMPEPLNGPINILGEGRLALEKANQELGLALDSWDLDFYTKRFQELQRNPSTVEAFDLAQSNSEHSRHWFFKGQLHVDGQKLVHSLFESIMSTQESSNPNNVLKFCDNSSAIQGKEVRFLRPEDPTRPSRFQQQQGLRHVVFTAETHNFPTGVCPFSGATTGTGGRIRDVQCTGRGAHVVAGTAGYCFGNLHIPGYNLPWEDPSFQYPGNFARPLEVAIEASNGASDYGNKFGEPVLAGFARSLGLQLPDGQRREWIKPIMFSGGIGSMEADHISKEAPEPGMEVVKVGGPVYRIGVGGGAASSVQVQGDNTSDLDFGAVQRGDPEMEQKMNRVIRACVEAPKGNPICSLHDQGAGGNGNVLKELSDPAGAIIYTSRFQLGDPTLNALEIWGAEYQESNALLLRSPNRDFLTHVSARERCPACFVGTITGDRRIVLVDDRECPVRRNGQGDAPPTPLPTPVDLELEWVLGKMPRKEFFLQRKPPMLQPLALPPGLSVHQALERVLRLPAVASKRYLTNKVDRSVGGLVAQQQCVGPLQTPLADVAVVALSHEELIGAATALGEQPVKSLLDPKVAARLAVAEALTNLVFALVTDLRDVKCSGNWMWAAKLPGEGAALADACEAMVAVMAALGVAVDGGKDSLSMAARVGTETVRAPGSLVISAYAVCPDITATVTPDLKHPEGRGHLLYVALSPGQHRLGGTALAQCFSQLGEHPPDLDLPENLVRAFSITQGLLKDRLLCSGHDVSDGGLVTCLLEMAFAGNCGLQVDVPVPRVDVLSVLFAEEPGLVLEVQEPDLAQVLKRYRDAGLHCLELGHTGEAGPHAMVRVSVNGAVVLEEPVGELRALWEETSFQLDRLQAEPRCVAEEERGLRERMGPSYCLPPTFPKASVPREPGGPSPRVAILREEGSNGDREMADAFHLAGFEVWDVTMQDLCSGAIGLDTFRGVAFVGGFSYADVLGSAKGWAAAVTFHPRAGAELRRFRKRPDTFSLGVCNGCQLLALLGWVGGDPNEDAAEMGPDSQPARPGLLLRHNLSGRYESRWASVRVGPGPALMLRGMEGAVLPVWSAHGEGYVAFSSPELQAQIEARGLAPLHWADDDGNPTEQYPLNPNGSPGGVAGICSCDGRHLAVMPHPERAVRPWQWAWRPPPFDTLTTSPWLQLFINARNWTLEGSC
# Sequence of UniProt O75334 (O75334 whole entry): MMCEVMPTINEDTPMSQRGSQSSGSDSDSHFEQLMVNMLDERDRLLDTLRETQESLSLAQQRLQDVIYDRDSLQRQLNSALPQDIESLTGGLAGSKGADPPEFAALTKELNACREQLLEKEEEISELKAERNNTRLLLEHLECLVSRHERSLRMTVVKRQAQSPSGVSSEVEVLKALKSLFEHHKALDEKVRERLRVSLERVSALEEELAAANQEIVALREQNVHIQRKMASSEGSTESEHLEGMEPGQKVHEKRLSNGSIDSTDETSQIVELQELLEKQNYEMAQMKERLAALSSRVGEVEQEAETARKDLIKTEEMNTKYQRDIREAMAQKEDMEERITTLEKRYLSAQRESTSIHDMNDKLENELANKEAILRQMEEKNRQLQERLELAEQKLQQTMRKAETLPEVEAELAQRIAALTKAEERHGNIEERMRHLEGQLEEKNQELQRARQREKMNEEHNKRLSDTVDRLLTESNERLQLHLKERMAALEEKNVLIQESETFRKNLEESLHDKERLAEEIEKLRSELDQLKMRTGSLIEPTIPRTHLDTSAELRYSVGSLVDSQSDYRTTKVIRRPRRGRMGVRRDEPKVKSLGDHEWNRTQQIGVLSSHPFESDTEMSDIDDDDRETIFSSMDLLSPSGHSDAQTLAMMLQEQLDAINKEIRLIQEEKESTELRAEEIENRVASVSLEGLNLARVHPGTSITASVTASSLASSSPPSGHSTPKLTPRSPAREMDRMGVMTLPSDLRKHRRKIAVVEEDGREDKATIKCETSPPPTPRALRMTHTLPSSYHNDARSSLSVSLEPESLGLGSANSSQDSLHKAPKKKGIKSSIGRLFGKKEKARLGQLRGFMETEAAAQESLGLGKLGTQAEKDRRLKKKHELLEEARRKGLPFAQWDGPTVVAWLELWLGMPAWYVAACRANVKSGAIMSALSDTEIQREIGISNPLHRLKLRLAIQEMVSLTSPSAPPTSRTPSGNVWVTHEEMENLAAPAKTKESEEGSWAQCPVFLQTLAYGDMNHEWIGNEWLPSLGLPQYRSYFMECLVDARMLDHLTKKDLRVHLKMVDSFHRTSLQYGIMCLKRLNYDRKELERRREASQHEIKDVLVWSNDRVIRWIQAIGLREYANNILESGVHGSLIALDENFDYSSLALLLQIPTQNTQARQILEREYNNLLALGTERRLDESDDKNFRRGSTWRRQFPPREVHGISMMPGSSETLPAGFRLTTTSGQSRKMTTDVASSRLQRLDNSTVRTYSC
# Sequence of UniProt O14980 (O14980 whole entry, looked up): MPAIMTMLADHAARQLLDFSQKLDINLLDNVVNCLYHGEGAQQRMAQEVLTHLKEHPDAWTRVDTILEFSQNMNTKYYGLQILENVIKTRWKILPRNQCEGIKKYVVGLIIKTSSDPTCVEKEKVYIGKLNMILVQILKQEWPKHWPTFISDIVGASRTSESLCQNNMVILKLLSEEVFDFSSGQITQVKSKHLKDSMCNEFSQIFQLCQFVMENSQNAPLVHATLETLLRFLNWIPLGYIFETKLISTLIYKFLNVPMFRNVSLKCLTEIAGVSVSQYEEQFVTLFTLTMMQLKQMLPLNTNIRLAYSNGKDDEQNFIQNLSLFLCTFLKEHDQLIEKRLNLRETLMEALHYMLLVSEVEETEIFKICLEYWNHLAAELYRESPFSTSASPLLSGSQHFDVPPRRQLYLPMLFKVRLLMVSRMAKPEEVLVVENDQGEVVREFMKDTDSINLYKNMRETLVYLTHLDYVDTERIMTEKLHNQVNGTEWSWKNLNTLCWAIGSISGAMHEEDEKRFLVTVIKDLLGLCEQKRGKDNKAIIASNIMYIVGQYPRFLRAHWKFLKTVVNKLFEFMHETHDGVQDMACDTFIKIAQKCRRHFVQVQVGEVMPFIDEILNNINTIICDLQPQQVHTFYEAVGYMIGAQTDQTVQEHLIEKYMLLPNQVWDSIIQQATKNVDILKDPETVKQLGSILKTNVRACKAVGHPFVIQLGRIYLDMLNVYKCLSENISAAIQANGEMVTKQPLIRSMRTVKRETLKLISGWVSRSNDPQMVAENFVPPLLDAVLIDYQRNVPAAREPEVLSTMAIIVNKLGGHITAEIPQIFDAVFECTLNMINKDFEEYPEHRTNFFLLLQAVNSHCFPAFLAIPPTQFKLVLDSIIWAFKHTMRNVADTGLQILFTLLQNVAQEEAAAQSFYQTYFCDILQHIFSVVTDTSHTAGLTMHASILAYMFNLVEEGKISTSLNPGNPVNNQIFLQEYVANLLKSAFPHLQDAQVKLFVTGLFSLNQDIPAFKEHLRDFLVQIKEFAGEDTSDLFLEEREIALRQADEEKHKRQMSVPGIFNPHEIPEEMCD
# Sequence of UniProt O15084 (O15084 whole entry): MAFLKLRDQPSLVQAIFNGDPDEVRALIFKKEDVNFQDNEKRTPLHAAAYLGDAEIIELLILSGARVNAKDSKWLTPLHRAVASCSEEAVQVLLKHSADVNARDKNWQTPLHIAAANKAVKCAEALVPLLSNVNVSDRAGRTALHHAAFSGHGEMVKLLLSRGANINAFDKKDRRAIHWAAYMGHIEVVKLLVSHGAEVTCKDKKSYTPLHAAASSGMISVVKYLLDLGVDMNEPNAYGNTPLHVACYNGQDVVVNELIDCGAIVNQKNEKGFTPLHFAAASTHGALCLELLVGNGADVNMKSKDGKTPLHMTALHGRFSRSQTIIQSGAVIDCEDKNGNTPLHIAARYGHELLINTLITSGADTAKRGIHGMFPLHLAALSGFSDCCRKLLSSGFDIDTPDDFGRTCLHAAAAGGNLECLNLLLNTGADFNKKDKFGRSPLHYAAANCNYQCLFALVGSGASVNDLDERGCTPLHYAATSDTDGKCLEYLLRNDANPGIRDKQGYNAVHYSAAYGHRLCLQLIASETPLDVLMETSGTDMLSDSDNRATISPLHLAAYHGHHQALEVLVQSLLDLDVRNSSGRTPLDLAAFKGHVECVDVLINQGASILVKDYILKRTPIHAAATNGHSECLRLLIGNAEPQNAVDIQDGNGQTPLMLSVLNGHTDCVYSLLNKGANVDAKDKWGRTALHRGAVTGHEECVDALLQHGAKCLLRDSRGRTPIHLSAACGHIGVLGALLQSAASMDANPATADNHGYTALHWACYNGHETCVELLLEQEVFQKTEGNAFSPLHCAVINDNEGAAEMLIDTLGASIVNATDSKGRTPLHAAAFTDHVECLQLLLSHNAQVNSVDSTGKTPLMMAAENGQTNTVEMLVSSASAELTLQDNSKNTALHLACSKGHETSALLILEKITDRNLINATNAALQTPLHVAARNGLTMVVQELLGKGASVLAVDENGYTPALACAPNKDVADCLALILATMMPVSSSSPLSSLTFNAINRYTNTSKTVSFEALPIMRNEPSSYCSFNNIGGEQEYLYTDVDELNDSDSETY
# Sequence of UniProt O00244 (O00244 whole entry, looked up): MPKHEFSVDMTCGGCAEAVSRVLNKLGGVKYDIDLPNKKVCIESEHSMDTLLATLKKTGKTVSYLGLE
# Sequence of UniProt O15304 (O15304 whole entry, looked up): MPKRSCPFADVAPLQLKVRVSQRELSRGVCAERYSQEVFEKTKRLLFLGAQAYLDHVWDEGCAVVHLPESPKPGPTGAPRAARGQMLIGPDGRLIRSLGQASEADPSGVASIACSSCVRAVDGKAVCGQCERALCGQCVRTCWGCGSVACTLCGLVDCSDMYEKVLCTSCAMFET
row,Target,log2 ratio of iodoacetamide-alkyne labeling
1,A0AVT1_C347,2.27 (active)
2,RIPK2 C414 (UniProt O43353),1.35 (active)
3,PCF11 C1534 (UniProt O94913),0.259
4,SIVA1 C6 (UniProt O15304),1.88 (active)
5,HEXIM1 C18 (UniProt O94992),0.398
6,NVL C626 (UniProt O15381),0.651
7,PRPF6 C698 (UniProt O94906),0.0824
8,CPD C582 (UniProt O75976),0.145
9,ARHGEF11 C1500 (UniProt O15085),0.0286
10,EXOC5 C111 (UniProt O00471),0.297
11,FANCG C417 (UniProt O15287),0.36
12,PFAS C1285 (UniProt O15067),1.36 (active)
13,NVL C550 (UniProt O15381),-0.302
14,IGF2BP3 C546 (UniProt O00425),0.284
15,UniProt A0MZ66_C565,0.734
16,UniProt O75153_C153,0.605
17,OGT C620 (UniProt O15294),1.35 (active)
18,DDX3X C128 (UniProt O00571),0.406
19,GEMIN2 C63 (UniProt O14893),0.211
20,IDH3B C233 (UniProt O43837),0.394

row,Target,log2 ratio of iodoacetamide-alkyne labeling
1,KATNA1 C491 (UniProt O75449),0.112
2,PPFIA2 C143 (UniProt O75334),-0.214
3,XPO1 C164 (UniProt O14980),-0.00596
4,ATOX1 C12 (UniProt O00244),1.27 (active)
5,UTP20 C2058 (UniProt O75691),0.539
6,PSMD11 C289 (UniProt O00231),0.253
7,AP3D1 C137 (UniProt O14617),0.262
8,POLRMT C119 (UniProt O00411),1.22 (active)
9,ZZEF1 C2466 (UniProt O43149),-0.132
10,NVL C192 (UniProt O15381),0.306
11,POM121C C438 (UniProt A8CG34),1.04 (active)
12,HTATSF1 C462 (UniProt O43719),1.14 (active)
13,ANKRD28 C701 (UniProt O15084),0.336
14,ANKRD17 C58 (UniProt O75179),1.35 (active)
15,NVL C391 (UniProt O15381),0.0922
16,DNM1L C367 (UniProt O00429),0.986
17,TRIM24 C81 (UniProt O15164),0.0661
18,HEXIM1 C79 (UniProt O94992),1.3 (active)
19,TIPRL C87 (UniProt O75663),1.32 (active)
